A selection: hits, their analogues and other compounds. The true share with any hit is near 19%.
KB-V1 cytotox: KB-V1 MDR subline cytotoxicity. KB-V1 MDR cells viability, CellTiter-Glo, 72 h. Potency, µM (series often up to 46.1 µM), most hits filed as cytotoxic. actives 3.4% (n = 400,000). AID 1347076; note: nearly all actives have a fitted effect of over 60% in size
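Readout: CellTiter-Glo luminescence, 10 min after addition. Cells: KB-V1 MDR subline, 72 h at 37 degrees C with compound. Analysis: corrected, normalized data fitted to concentration-effect curves.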
DT40 TDP1 no CPT: qHTS for Inhibitors of human tyrosyl-DNA phosphodiesterase 1 (TDP1): qHTS in cells in absence of CPT. DT40 Tdp1-/- hTDP1 cells, no CPT, ATP luminescence, 48 h. Potency, µM (highest dose often 46.2 µM), most hits filed as inhibitors. actives 15% (n = 420,000). AID 686978, 2013; note: nearly all actives have a fitted effect of over 55% in size
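Compound effects on proliferation are scored in DT40 Tdp1-/-;hTDP1 cells in the absence of CPT. ATP levels (CellTiter-Glo luminescence) are recorded after a ≥48 hr, 37 °C incubation.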
TDP1 cell CPT: DT40-hTDP1 cell growth loss with CPT; chicken DT40 Tdp1-/-;hTDP1 cells + 20 nM CPT, ATP luminescence, 48 h; Potency, µM (series often up to 46.2 µM), most hits filed as inhibitors; actives 12% (n = 420,000); note: nearly all actives have a fitted effect of over 55% in size
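Chicken DT40 Tdp1-/- cells stably complemented with human TDP1 were seeded at 400 cells/well in medium containing 20 nM camptothecin, exposed to pin-transferred compounds, and grown at 37 °C for at least 48 hr. Viability was read as ATP luminescence.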
HT1080NT lethal: kills 2HG-producing HT-1080-NT fibrosarcoma cells; HT-1080-NT fibrosarcoma viability, CellTiter-Glo ATP luminescence, 48 h; Potency, µM (titrated, usually from 46.1 µM), actives largely listed as cytotoxic; actives 1.6% (n = 360,000); AID 686970;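 note: NT is the 2HG producing partner of a matched IDH1 knockdown line; nearly all actives have a fitted effect of over 55% in size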
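HT-1080-NT fibrosarcoma cells (2HG-overproducing), 750 cells/well in RPMI with 5% FBS, dosed after 2 h and incubated 48 h at 37C. CellTiter-Glo luminescence normalized to DMSO and no-cell wells; concentration-response curves fitted and classed.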
HT1080 IDH1KD tx: HT-1080 IDH1 knockdown cell toxicity (counter line) | HT-1080 IDH1 knockdown viability, ATP luminescence, 48 h | Potency, µM (top dose mostly 46.1 µM), actives largely listed as cytotoxic | actives 2% (n = 360,000) | AID 686971
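% activity derives from luminescence (CellTiter-Glo), normalised to DMSO and no-cell wells. HT-1080-IDH1KD cells, 750/well, had 48 h compound exposure at 37 °C.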
KB-3-1 tox: KB-3-1 parental cell cytotoxicity | KB-3-1 viability, CellTiter-Glo ATP luminescence, 72 h | actives 1.4% (n = 400,000) | AID 1347075 | Potency, µM (series often up to 46.1 µM), hits mostly cytotoxic; note: nearly all actives have a fitted effect of over 60% in size
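Using CellTiter-Glo luminescence, growth of non-resistant KB-3-1 adenocarcinoma cells is assessed 72 h after pin-tool compound addition at 37 °C. Normalized responses across the concentration series yield fitted curves.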
A number is an active result; i = inactive; ? = inconclusive; nt = not tested or not shown. Calls come from the whole dose curve; as a rule, active = well fitted curve in the direction sought with a large enough effect; inconclusive = small, poorly fitted or top-dose-only effect, or another doubt; inactive = no such curve, though single readings can be large; an effect the other way counts as inactive or inconclusive.

SMILES	KB-V1 cytotox	DT40 TDP1 no CPT	TDP1 cell CPT	HT1080NT lethal	HT1080 IDH1KD tx	KB-3-1 tox
CCOC(=O)c1ccc(NC2=CC(=O)C(=O)c3ccccc32)cc1	?	23µM	23µM	i	i	?
Cc1cccc(S(=O)Cc2ccc(C(=O)NC3CCCCCC3)o2)c1 (stereo unspecified)	nt	?	11.6µM	nt	nt	nt
COc1ccc(C(=O)CC(=O)C(=O)Nc2cccc([N+](=O)[O-])c2C)cc1	i	16.4µM	20.6µM	i	i	i
COC(=O)CCC(=O)Nc1sc2c(c1C#N)CCCC2	i	4.61µM	4.61µM	i	i	i
C=CCNc1nc(NCCCN2CCCC2=O)c2sc(-c3ccccc3)cc2n1	i	20.6µM	18.4µM	?	?	i
Cc1ccc(C)c(Cn2c(=O)n(Cc3ccccc3)c(=O)c3c(C)c(C)sc32)c1	i	i	i	nt	nt	i
CCN1CCC(N(Cc2ccc3c(c2)OCO3)C(=O)Nc2cc(Cl)ccc2C(=O)OC)CC1	?	7.3µM	13µM	nt	nt	16µM
O=C(Nc1ccc(Br)cc1F)c1ncoc1-c1ccco1	i	i	i	nt	nt	i
Cc1cccc(C(O)c2ncc(-c3ccccc3)[nH]2)c1C (stereo unspecified)	i	i	18µM	i	i	i
Cc1ccc(C(=O)N2CCN(c3ccccc3)CC2)cc1NC(=O)c1nsc2ccccc12	i	?	20.6µM	nt	nt	i
CCN(CC)CCCNC(=O)c1sc2nc(-c3ccc(F)cc3)cn2c1C	16µM	?	?	?	?	i
Cc1ccc(C)c(C(C)NC(=S)NC2CCCCC2)c1 (stereo unspecified)	?	?	26µM	?	?	?
Cc1ccccc1C(=O)Nc1cccc(-c2ccc3nncn3n2)c1	i	21µM	23µM	i	i	i
CCCCNS(=O)(=O)c1ccc2nc(SCC(=O)c3ccccc3OC)[nH]c2c1	i	?	10µM	?	?	i
O=C(N/C(=C/c1ccc(F)cc1)C(=O)N1CCCCC1)c1ccco1	i	i	i	i	i	?
CCOC(=O)Nc1ccc2nc(N3CCCCCC3)sc2c1	?	2.59µM	3.66µM	?	8.2µM	i
COc1ccccc1C(=O)Nc1c(-c2ccccc2)nc2ccccn12	i	?	23µM	i	i	i
C=CCN(CC=C)CC(O)Cn1c2ccccc2c2ccccc21 (stereo unspecified)	i	23.1µM	?	?	?	i
Cc1cc(F)ccc1NC(=O)CCS(=O)(=O)c1ccc2c(c1)NC(=O)CO2	i	nt	nt	nt	nt	i
COc1cc(Cn2c3ccc(NC(=S)NCc4ccc(C)cc4)cc3c(=O)n2C)ccc1F	i	21µM	?	i	i	?
O=C(CCNS(=O)(=O)c1ccc2c(c1)CCN2C(=O)C1CC1)N1CCN(c2cccc(C(F)(F)F)c2)CC1	i	1.6µM	2.1µM	nt	nt	?
O=C(NCc1cccs1)c1nn(-c2ccccc2Cl)nc1CO	nt	?	i	nt	nt	nt
O=C(c1cc(-c2ccccc2Cl)on1)N1CCCC1	i	i	i	i	i	i
Cc1ccc(O)c(-c2cc(-c3cccc(F)c3)n[nH]2)c1	?	?	?	i	i	?
CC1(C)C[C@H](O)[C@]2(CO)CC[C@]3(C)C(=CCC4[C@@]5(C)CC[C@H](O)C(C)(C)C5CC[C@]43C)[C@@H]2C1 (stereo partly specified)	i	?	?	i	i	i
SMILES	KB-V1 cytotox	DT40 TDP1 no CPT	TDP1 cell CPT	HT1080NT lethal	HT1080 IDH1KD tx	KB-3-1 tox
COc1ccc(N2CC(C(=O)NCCC3=CCCCC3)CC2=O)c(OC)c1 (stereo unspecified)	i	i	i	i	i	i
Cc1cnc(SCc2ccccn2)nc1C1CCCN(C(=O)c2coc3c2C(=O)CCC3)C1 (stereo unspecified)	nt	23µM	?	nt	nt	nt
COc1ccc(C2C(C(=O)Nc3ccccc3)=C(C)Nc3nc(-c4ccccc4)nn32)c(OC)c1 (stereo unspecified)	i	?	16µM	nt	nt	i
CN1CCN(C2CN(Cc3cn(Cc4cccc(C(F)(F)F)c4)nn3)S(=O)(=O)C2)CC1 (stereo unspecified)	i	i	i	i	i	i
COc1cc(NC(=O)CN2C(=O)COc3ccc(S(=O)(=O)NC4CCCC4)cc32)cc(OC)c1	i	i	i	nt	nt	i
NC(c1csc(NC(=O)Nc2cccc(Cl)c2)n1)c1ccccc1Cl (stereo unspecified)	i	?	?	?	?	i
CCS(=O)(=O)c1ncc(Cl)c(C(=O)Nc2c(C(=O)Nc3cccc(C)c3)oc3ccccc23)n1	i	0.73µM	1µM	nt	nt	i
COc1ccc(NC(=O)c2cnn(-c3ccc(C)cc3)c2-n2cccc2)cc1Cl	nt	?	i	nt	nt	nt
CCCCNC(=O)C[C@@H]1C[C@@]2(C(=O)OCC)CCCC=C2N(CCc2ccc(OC)c(OC)c2)C1=O	?	18µM	1.5µM	i	i	i
COc1ccc(CC(=O)NCc2ccc3c(c2)cc(C)n3C)cc1	i	i	i	i	i	i
CCOc1cccc(C(=O)N(Cc2ccc(F)cc2)Cc2ccco2)c1	nt	16µM	23µM	nt	nt	nt
CCOc1ccccc1CNC(=O)C1CCN(c2nn3cc(-c4ccc(F)cc4)nc3s2)CC1	i	i	i	nt	nt	i
CN(C)CC1CCCCC1C1(O)c2ccccc2CSc2sccc21 (stereo unspecified)	i	?	?	18µM	18µM	i
COc1ccccc1-n1c(=O)n(C)c2c(C(N)=O)nc(-c3cc(OC)c(OC)c(OC)c3)nc21	i	nt	nt	nt	nt	i
Cc1ccc2c(c1)C(c1ccc(F)cc1)N(C(=O)c1ccc(OC(C)C)cc1)CC(=O)N2 (stereo unspecified)	i	?	?	nt	nt	i
COc1ccc(CN2CCN(CC3CC3)CC2CCO)c(C)c1C (stereo unspecified)	i	i	?	i	i	i
Cc1cccc(NC(=S)N/N=C(\c2ccccc2)C(C)C)c1	i	5.8µM	?	i	i	i
COc1ccc(CC(=O)N(CCC2=CCCCC2)c2c(N)n(Cc3ccccc3)c(=O)[nH]c2=O)cc1OC	i	i	i	i	i	i
OCCNc1ncnc2c1ncn2[C@H]1CN(Cc2ccncc2)C[C@@H](CO)O1	i	i	i	i	i	i
CCOC(=O)C1CCN(S(=O)(=O)c2ccc3c(c2)CC(=O)N3C)CC1	i	i	i	i	i	i
Cc1cn([C@H]2C[C@H](O)[C@@H](CNCc3cccn3-c3nccs3)O2)c(=O)[nH]c1=O	i	i	i	i	i	i
COc1ccc(-c2csc(N(CC3CCCO3)C(=O)c3ccco3)n2)cc1 (stereo unspecified)	i	20.6µM	20.6µM	i	i	?
COc1cccc(OCC(=O)O)c1	i	i	i	i	i	i
